PubChem BioAssay (NCATS)
Inconclusive results are not listed. Values without a mark were called inactive. Active and inactive are the calls of the source. Calls come from the whole dose curve; as a rule, active = well fitted curve in the direction sought with a large enough effect; inconclusive = small, poorly fitted or top-dose-only effect, or another doubt; inactive = no such curve, though single readings can be large; an effect the other way counts as inactive or inconclusive.

Key:
[1] = qHTS of pediatric cancer cell lines to identify multiple opportunities for drug repurposing: Primary screen for Rh30 cells (AID 1347107); note: nearly all actives have a fitted effect of over 75% in size
In short: (§1)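 Cells (500-1,000/well) rested 5 h, then received compounds for 48 h; metabolically active cells were measured by CellTiter-Glo luminescence. Final concentrations spanned up to 46 µM (MIPE, 11-point) or 0.59 nM-46 µM (NPC, 8-point) in primary screens, 11-point in follow-ups.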

[2] = qHTS of pediatric cancer cell lines to identify multiple opportunities for drug repurposing: Confirmatory screen for NB1643 cells (AID 1347109); note: nearly all actives have a fitted effect of over 45% in size; note: potency is the fitted concentration of half-maximal effect
In short: as §1

[3] = qHTS of pediatric cancer cell lines to identify multiple opportunities for drug repurposing: Confirmatory screen for A673 cells (AID 1347110);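 note: potency is the fitted concentration of half-maximal effect; cells exposed to compound for 48 h before the viability read; nearly all actives have a fitted effect of over 65% in size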
In short: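 Viability was read as ATP luminescence (CellTiter-Glo) after 48 h of compound exposure at 37 C in A673 cells seeded at 500-1,000/well. Titrations reached 46 uM final, with 11 points in the confirmatory screen. Concentration-response curves were fitted directly.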

[4] = qHTS of pediatric cancer cell lines to identify multiple opportunities for drug repurposing: Confirmatory screen for SK-N-MC cells (AID 1347111);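 note: cells exposed to compound for 48 h before the readout; nearly all actives have a fitted effect of over 70% in size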; note: potency is the fitted concentration of half-maximal effect
In short: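 Seed 500-1,000 cells/well; rest 5 h at 37 degrees C. Pin-transfer compounds, 11-point titration. Incubate 48 h. Add CellTiter-Glo, 15 min RT, read luminescence.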

[5] = qHTS of pediatric cancer cell lines to identify multiple opportunities for drug repurposing: Confirmatory screen for BT-12 cells (AID 1347112); note: nearly all actives have a fitted effect of over 55% in size; note: potency is the fitted concentration of half-maximal effect
In short: as §1

[6] = qHTS of pediatric cancer cell lines to identify multiple opportunities for drug repurposing: Confirmatory screen for LAN-5 cells (AID 1347113); note: nearly all actives have a fitted effect of over 65% in size; note: potency is the fitted concentration of half-maximal effect
In short: as §1

[7] = qHTS of pediatric cancer cell lines to identify multiple opportunities for drug repurposing: Confirmatory screen for DAOY cells (AID 1347114); note: nearly all actives have a fitted effect of over 65% in size; note: potency is the fitted concentration of half-maximal effect
In short: (§2)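 Viability measured as metabolically active cells via CellTiter-Glo luminescence following 48 hours of compound exposure, 11-point dilutions in confirmatory testing. 500-1,000 cells/well plated 5 hours before dosing; controls were DMSO and 2.3 µM bortezomib.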

[8] = qHTS of pediatric cancer cell lines to identify multiple opportunities for drug repurposing: Confirmatory screen for NB-EBc1 cells (AID 1347115);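 note: cells exposed to compound for 48 h before the viability read; nearly all actives have a fitted effect of over 45% in size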; note: potency is the fitted concentration of half-maximal effect
In short: as §1

[9] = qHTS of pediatric cancer cell lines to identify multiple opportunities for drug repurposing: Confirmatory screen for SJ-GBM2 cells (AID 1347116); note: nearly all actives have a fitted effect of over 60% in size; note: potency is the fitted concentration of half-maximal effect
In short: as §2

[10] = qHTS of pediatric cancer cell lines to identify multiple opportunities for drug repurposing: Confirmatory screen for BT-37 cells (AID 1347117); settings: BT-37 pediatric cancer cells, viability; activity change, negative = cytotoxic: at 45.9 µM (top of the series); note: nearly all actives have a fitted effect of over 55% in size; note: potency is the fitted concentration of half-maximal effect
In short: as §1

[11] = qHTS of pediatric cancer cell lines to identify multiple opportunities for drug repurposing: Confirmatory screen for TC32 cells (AID 1347118);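 note: cells exposed to compound for 48 h before the read; nearly all actives have a fitted effect of over 65% in size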; note: potency is the fitted concentration of half-maximal effect
In short: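 Luminescent CellTiter-Glo read-out of metabolically active TC32 cells after 48 h compound exposure. Primary: MIPE 11-point, 0.78 nM–46 µM; NPC 8-point, 0.59 nM–46 µM. Confirmatory: 11-point dilutions.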

[12] = qHTS of pediatric cancer cell lines to identify multiple opportunities for drug repurposing: Confirmatory screen for MG 63 (6-TG R) cells (AID 1347119); note: nearly all actives have a fitted effect of over 55% in size; note: potency is the fitted concentration of half-maximal effect
In short: as §1

[13] = qHTS of pediatric cancer cell lines to identify multiple opportunities for drug repurposing: Confirmatory screen for control Hh wild type fibroblast cells (AID 1347121); note: nearly all actives have a fitted effect of over 70% in size
In short: as §1

[14] = qHTS of pediatric cancer cell lines to identify multiple opportunities for drug repurposing: Confirmatory screen for U-2 OS cells (AID 1347122); note: nearly all actives have a fitted effect of over 65% in size; note: potency is the fitted concentration of half-maximal effect
In short: as §1

[15] = qHTS of pediatric cancer cell lines to identify multiple opportunities for drug repurposing: Confirmatory screen for Rh41 cells (AID 1347123); note: potency is the fitted concentration of half-maximal effect; nearly all actives have a fitted effect of over 60% in size
In short: as §1

[16] = qHTS of pediatric cancer cell lines to identify multiple opportunities for drug repurposing: Confirmatory screen for RD cells (AID 1347124); note: potency is the fitted concentration of half-maximal effect
In short: as §1

[17] = qHTS of pediatric cancer cell lines to identify multiple opportunities for drug repurposing: Confirmatory screen for Rh18 cells (AID 1347125); note: nearly all actives have a fitted effect of over 55% in size; note: potency is the fitted concentration of half-maximal effect
In short: as §1

[18] = qHTS of pediatric cancer cell lines to identify multiple opportunities for drug repurposing: Primary screen for control Hh wild type fibroblast cells (AID 1347106)
In short: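 Viability after 48 h compound treatment at 37C, 500-1,000 cells/well, read as ATP luminescence with CellTiter-Glo. Primary screens used 11-point (MIPE, 0.78 nM-46 µM) or 8-point (NPC, 0.59 nM-46 µM) final concentrations; follow-up screens used 11-point dilutions.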

[19] = qHTS of pediatric cancer cell lines to identify multiple opportunities for drug repurposing: Primary screen for Rh41 cells (AID 1347108); note: potency is the fitted concentration of half-maximal effect; nearly all actives have a fitted effect of over 70% in size
In short: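 Plated cells (500-1,000 per well, growth media) were allowed to settle for 5 hours, treated with compound dilutions for 48 hours, then lysed with CellTiter-Glo for 15 min at room temperature before luminescence reading.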

CC[C@]12C=CCN3CC[C@@]4(c5cc([C@@]6(C(=O)OC)C[C@H]7C[C@@H](C(C)(F)F)CN(Cc8c6[nH]c6ccccc86)C7)c(OC)cc5N(C)[C@H]4[C@@](O)(C(=O)OC)[C@H]1OC(C)=O)[C@@H]32
Potency [1]: inactive
Potency [2]: inactive
Potency [3]: 522 nM (active)
Potency [4]: 9270 nM (active)
Potency [5]: inactive
Potency [6]: inactive
Potency [7]: inactive
Potency [8]: inactive
Potency [9]: inactive
Potency [10]: inactive
Potency [11]: 9270 nM (active)
Potency [12]: inactive
Potency [13]: inactive
Potency [14]: inactive
Potency [15]: 3690 nM (active)
Potency [16]: inactive
Potency [17]: inactive

N#Cc1c(NC(=O)c2cccc3ccccc23)sc2c1CCCC2
Potency [1]: inactive
Potency [3]: 414 nM (active)
Potency [4]: 369 nM (active)
Potency [5]: 2330 nM (active)
Potency [10]: 827 nM (active)
Potency [11]: 233 nM (active)
Potency [12]: 329 nM (active)
Potency [13]: inactive
Potency [14]: 657 nM (active)
Potency [17]: inactive

N#Cc1c(C2CCNCC2)cc(-c2c(O)cccc2OCC2CC2)nc1N
Potency [18]: inactive
Potency [19]: 14800 nM (active)
Potency [4]: inactive
Potency [7]: 16500 nM (active)
Potency [11]: inactive
Potency [13]: inactive
Potency [15]: 3290 nM (active)
Potency [17]: inactive

COc1cccc2c1C(=O)c1c(O)c3c(c(O)c1C2=O)C[C@@](O)(C(=O)CO)C[C@H]3O[C@H]1C[C@H](N)[C@H](O)[C@H](C)O1
Potency [1]: inactive
Potency [19]: 743 nM (active)
Potency [2]: 522 nM (active)
Potency [4]: 414 nM (active)
Potency [5]: 1470 nM (active)
Potency [6]: 369 nM (active)
Potency [7]: 3690 nM (active)
Potency [9]: 928 nM (active)
Potency [10]: 293 nM (active)
Potency [11]: 261 nM (active)
Potency [14]: 13100 nM (active)
Potency [15]: 928 nM (active)
Potency [16]: 5220 nM (active)
Potency [17]: 1470 nM (active)

COc1cc([C@@H]2c3cc4c(cc3[C@H](O)[C@H]3COC(=O)[C@@H]23)OCO4)cc(OC)c1OC
Potency [1]: inactive
Potency [3]: 928 nM (active)
Potency [4]: 585 nM (active)
Potency [5]: 1040 nM (active)
Potency [6]: 1040 nM (active)
Potency [7]: 414 nM (active)
Potency [10]: 1170 nM (active)
Potency [11]: 465 nM (active)
Potency [12]: 737 nM (active)
Potency [13]: inactive
Potency [14]: 1850 nM (active)
Potency [16]: 928 nM (active)
Potency [17]: inactive

C#Cc1cccc(Nc2ncnc3cc(OCCOC)c(OCCO)cc23)c1
Potency [1]: inactive
Potency [19]: 7430 nM (active)

COc1ccc(C=Cc2cc(OC)c(OC)c(OC)c2)cc1NC(=O)[C@H](N)CO
Potency [1]: inactive
Potency [4]: 117 nM (active)
Potency [5]: 117 nM (active)
Potency [6]: 414 nM (active)
Potency [8]: 52.2 nM (active)
Potency [9]: 827 nM (active)
Potency [10]: 73.7 nM (active)
Potency [11]: 46.5 nM (active)
Potency [12]: 46.5 nM (active)
Potency [13]: inactive
Potency [14]: 117 nM (active)
Potency [15]: 104 nM (active)
Potency [16]: 131 nM (active)
Potency [17]: inactive

Cn1c(Nc2ccc(C(F)(F)F)cc2)nc2cc(Oc3ccnc(-c4ncc(C(F)(F)F)[nH]4)c3)ccc21
Potency [1]: inactive
Potency [2]: 20800 nM (active)
Potency [4]: 7370 nM (active)
Potency [6]: 18500 nM (active)
Potency [9]: inactive
Potency [10]: 4650 nM (active)
Potency [11]: 928 nM (active)
Potency [12]: 13100 nM (active)
Potency [17]: inactive

CN1C(C(=O)Nc2ccccn2)=C(O)c2sc(Cl)cc2S1(=O)=O
Potency [1]: inactive

COc1ccc(C[C@@H](C)[C@@H](C)Cc2ccc(OC)c(OC)c2)cc1OC
Potency [1]: inactive
Potency [4]: 10400 nM (active)
Potency [6]: inactive
Potency [7]: 11700 nM (active)
Potency [9]: inactive
Potency [11]: 4140 nM (active)
Potency [12]: 9270 nM (active)
Potency [14]: inactive
Potency [17]: inactive

C=CC(=O)Nc1cc(NC(=O)c2ccc(C)c(NC(=O)c3ccno3)c2)cc(C(F)(F)F)c1
Potency [19]: 20900 nM (active)

C=CCNc1c(O)cc2c(O)c1C[C@@H](C)C[C@H](OC)[C@@H](O)[C@@H](C)C=C(C)[C@H](OC(N)=O)[C@@H](OC)C=CC=C(C)C(=O)N2
Potency [1]: inactive
Potency [19]: 2350 nM (active)

COc1ccc2c(c1OC)C(=O)OC2[C@H]1c2c(cc3c(c2OC)OCO3)CCN1C (some centres not stated)
Potency [19]: 469 nM (active)
Potency [2]: inactive
Potency [6]: inactive
Potency [8]: inactive
Potency [9]: inactive
Potency [10]: inactive
Potency [11]: 2930 nM (active)
Potency [14]: inactive
Potency [16]: inactive
Potency [17]: inactive

COc1cc(N2CCC(C(N)=O)CC2)ccc1Nc1nc(N)c(Cl)c(Nc2ccccc2S(=O)(=O)C(C)C)n1
Potency [1]: inactive
Potency [19]: 590 nM (active)
